The results in this text go back to PubChem BioAssay.

The source made the active and inactive calls.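 The calls were made as follows, unless noted: active = visual image review flags a hit and inhibition of aggregation exceeds 20%; inconclusive = visual hit but inhibition at or below 20%; inactive = no hit on visual image review.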

Experiment [1] is described as follows: inhibitors of TNFa-induced NFkB p65 translocation, primary screen, imaging, HUVEC, MLSMR starter and 10KST1 sets (AID 438;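 active = inhibition above 20% together with a positive visual image hit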;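 also: compound added about 3h40 before a 20 min TNFalpha stimulation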;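 as to inhibition: signal is the nuclear over cytoplasmic p65 intensity ratio per well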). As to conditions: HUVEC TNFa-induced p65 nuclear translocation; cell count: measured here: nuclei count (cytotoxicity indicator), at 2.08 µM; inhibition: at 2 µM, stronger effect = higher value, 0% TNFa-plus-vehicle, 100% no-TNFa wells.
The nature of experiment [2]: inhibitors of mutant huntingtin aggregation, primary screen, imaging, exon1htt(103Q)mCFP cells, high-content imaging (AID 483).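 Also: compound exposure lasted 3 days before fixation.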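 As to nuclei count: percent of the per-plate median nuclei count of sample wells.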 The note with it: exon1htt(103Q)mCFP cell line, aggregate imaging, at 2 µM; inhibition of aggregation: stronger effect = higher value; nuclei count: measured here: cell count, toxicity.
Experiment [3] is described as follows: inhibitors of E-selectin induction by TNFa, primary screen, imaging, HUVEC, immunofluorescence, MLSMR starter and 10KST1 sets (AID 487;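 active = visually confirmed hit in the image check and inhibition above 20%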;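 as to inhibition: signal is fraction of cell area covered by stained E-selectin grains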;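 as to nuclei count: 100% = median nuclei count of all wells on the same plate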). As to conditions: HUVEC TNFalpha-induced E-selectin immunofluorescence imaging, at 2 µM; inhibition: stronger effect = higher value; nuclei count: measured here: cell number, toxicity.
Experiment [4] concerns the target Voltage-gated potassium channel subunit beta-2 (Rattus norvegicus) (UniProt P62483). The experiment is described as follows: KvBeta enzyme negative modulators, primary screen, biochemical, NADPH fluorescence (AID 622;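 active = fluorescence slope higher than the sample average by over 3 SD, cut at about -0.22 in these data, passing the limit was not always enough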;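 also: slope of raw intensity against log time taken from 70 to 1610 s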). The note with it: recombinant KvBeta, 4-cyanobenzaldehyde reduction, at 10 µM, stronger effect = higher value.
Experiment [5] has the same target. As to the kind of experiment: KvBeta positive modulators, primary screen, biochemical, NADPH fluorescence (AID 623;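 active = NADPH fluorescence slope more negative than the mean of all samples by about 3 SD, 99.7% confidence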;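 also: fluorescence intensity change per second fitted from 20 to 320 s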). As to conditions: Recombinant KvBeta, NADPH fluorescence decrease slope, 10 min; at 10 µM; stronger effect = lower value.
Experiment [6] concerns the target Alpha-2C adrenergic receptor (Homo sapiens) (UniProt P18825). As to the kind of experiment: modulators of alpha2C/GIRK thallium flux, primary screen, cell-based, HEK293 alpha2C/GIRK1/2 (AID 624;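 active = fluorescence slope after compound addition differing from the mean of all screened samples at 99.7% confidence, in either direction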;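 also: slope of fluorescence ratio to pre-addition baseline per second over 15 to 24 s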). As to conditions: thallium flux BTC fluorescence, at 10 µM, actives lie on both sides.
The nature of experiment [7]: inhibitors of Sendai virus-induced IRF3 signaling, primary screen, TLR/RLR signaling modifier project, cell-based, Sendai virus stimulus, luciferase, 10K MLSCN set (AID 602276;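 active = inhibition at or above 50% at 10 µM; inactive = inhibition below 50%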;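 also: firefly luciferase from ISG56 promoter only with Renilla not read in this screen; 0% = Sendai virus plus DMSO and 100% = medium plus DMSO without virus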). The note with it: HEK293 RL24 IRF3 luciferase reporter, at 10 µM, stronger effect = higher value.
Experiment [8] is described as follows: inhibitors of poly I:C-induced TLR3 signaling, primary screen, cell-based, poly I:C stimulus, luciferase, 10K MLSCN set (AID 602277;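 active = inhibition of the reporter signal at or above 50%; inactive = inhibition below 50%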). The note with it: HEK293-TLR3 RL24 IRF3 luciferase reporter, at 10 µM, stronger effect = higher value. On the technique in general: In a reporter assay the amount or activity of a reporter protein is the signal.

Chain of Alpha-2C adrenergic receptor (Homo sapiens) (P18825 whole entry, looked up): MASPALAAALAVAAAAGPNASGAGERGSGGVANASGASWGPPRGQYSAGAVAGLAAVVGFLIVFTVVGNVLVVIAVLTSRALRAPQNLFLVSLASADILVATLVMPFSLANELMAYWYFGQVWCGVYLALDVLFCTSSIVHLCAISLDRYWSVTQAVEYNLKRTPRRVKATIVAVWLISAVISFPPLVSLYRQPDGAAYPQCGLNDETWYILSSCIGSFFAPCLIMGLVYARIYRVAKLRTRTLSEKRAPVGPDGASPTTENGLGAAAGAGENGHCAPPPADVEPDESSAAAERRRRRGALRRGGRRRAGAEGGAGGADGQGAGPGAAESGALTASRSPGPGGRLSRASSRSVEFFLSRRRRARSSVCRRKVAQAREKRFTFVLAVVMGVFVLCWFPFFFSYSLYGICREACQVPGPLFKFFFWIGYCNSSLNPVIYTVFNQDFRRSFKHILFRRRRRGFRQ
Chain of Voltage-gated potassium channel subunit beta-2 (Rattus norvegicus) (P62483 whole entry, looked up): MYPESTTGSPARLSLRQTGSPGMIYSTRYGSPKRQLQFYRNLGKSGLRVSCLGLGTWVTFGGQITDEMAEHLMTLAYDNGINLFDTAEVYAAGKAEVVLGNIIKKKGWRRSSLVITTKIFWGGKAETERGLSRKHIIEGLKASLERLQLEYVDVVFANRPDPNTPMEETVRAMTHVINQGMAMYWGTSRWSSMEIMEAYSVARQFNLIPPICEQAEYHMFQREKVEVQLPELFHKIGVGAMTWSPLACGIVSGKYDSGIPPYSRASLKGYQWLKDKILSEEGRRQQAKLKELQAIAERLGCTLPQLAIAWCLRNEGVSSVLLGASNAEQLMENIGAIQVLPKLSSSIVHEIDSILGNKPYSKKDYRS

One may read the inhibition as the change of the read-out against control, counted positive when it falls. Consider `O=C1OCCC1Sc1ncnc2sc3c(c12)CCC3` (centres undefined), for which the cell count in experiment [1] was 755. The inhibition in experiment [1] is -6.2% (inactive); in experiment [3], -9.4% (inactive); in experiment [7], 9.45% (inactive); in experiment [8] it was 17% (inactive). Also, in experiment [2], the inhibition of aggregation is 4.8% (inactive). Moreover, the nuclei count in experiment [2] was 84.1%; in experiment [3], 111%. The fluorescence slope in experiment [4] was -0.412 (inactive). Moreover, the NADPH fluorescence slope in experiment [5] is 4.3e-06 (inactive). The slope in experiment [6] was 0.00667 (inactive).
For `COc1ccc(-c2nnc(SC(C)C(=O)Nc3nccs3)n2-c2ccccc2)cc1OC` (centres undefined), the cell count in experiment [1] was 548. In addition, the inhibition in experiment [1] is -8% (inactive); in experiment [3] it was -36.4% (inactive); in experiment [7], -14.8% (inactive); in experiment [8], -2.92% (inactive). Moreover, the inhibition of aggregation in experiment [2] is 2.8% (inactive). The nuclei count in experiment [2] worked out at 82.2%; in experiment [3], 93.8%. The fluorescence slope in experiment [4] was -0.496 (inactive). Also, the NADPH fluorescence slope in experiment [5] was 2.4e-05 (inactive). For the same compound, the slope in experiment [6] was 0.0047 (inactive).
Consider `Cc1[nH]c2c(C)cccc2c(=O)c1Br`, for which, in experiment [1], the cell count was 440. For the same compound, the inhibition in experiment [1] was 6.7% (inactive); in experiment [3] it was 30.1% (inactive); in experiment [7] it was 14.8% (inactive); in experiment [8] it was 7.69% (inactive). Besides, the inhibition of aggregation in experiment [2] was 12.7% (inactive). In addition, the nuclei count stood at 106% in experiment [2] and 85.5% in experiment [3]. In experiment [4], the fluorescence slope is -0.584 (inactive). Further, the NADPH fluorescence slope in experiment [5] is -7.5e-05 (inactive). Moreover, the slope in experiment [6] is 0.0031 (inactive).
On to `Cc1ccnc(N2CCN(C(=O)CSc3nc4ccccc4nc3N3CCCCC3)CC2)c1`, for which the cell count in experiment [1] stood at 451. The inhibition in experiment [1] is -9.8% (inactive); in experiment [3] it was -13.7% (inactive); in experiment [7] it was 9.18% (inactive); in experiment [8], 4.58% (inactive). The inhibition of aggregation in experiment [2] is -14.3% (inactive). Further, the nuclei count in experiment [2] amounted to 113%; in experiment [3] it was 100%. Moreover, in experiment [4], the fluorescence slope was -0.333 (inactive). In addition, the NADPH fluorescence slope in experiment [5] was 9.1e-07 (inactive). Further, the slope in experiment [6] is 0.00385 (inactive).
As for `CCOc1ccc(N(CC(=O)NC2CCCC2)S(=O)(=O)c2c(C)[nH]c(=O)[nH]c2=O)cc1`, the cell count in experiment [1] was found to be 552. The inhibition in experiment [1] was 14% (inactive); in experiment [3], -159% (inactive); in experiment [7], 4.96% (inactive); in experiment [8], 15.6% (inactive). Further, the inhibition of aggregation in experiment [2] was 15.7% (inactive). In addition, the nuclei count in experiment [2] turned out to be 107%; in experiment [3], 132%. Besides, the fluorescence slope in experiment [4] is -0.518 (inactive). For the same compound, the NADPH fluorescence slope in experiment [5] was -5.9e-05 (inactive). Moreover, the slope in experiment [6] was 0.00723 (inactive).
Take `CCN(CC)S(=O)(=O)c1ccc(C(=O)N2CCN=C2SCc2cccnc2)cc1`: the cell count in experiment [1] was determined as 213. Besides, the inhibition in experiment [1] was -3.9% (inactive); in experiment [3], -32.1% (inactive); in experiment [7] it was -1.95% (inactive); in experiment [8] it was 9.81% (inactive). For the same compound, in experiment [2], the inhibition of aggregation was -5.6% (inactive). Further, the nuclei count came to 99.7% in experiment [2] and 122% in experiment [3]. The fluorescence slope in experiment [4] was -0.587 (inactive). Further, in experiment [5], the NADPH fluorescence slope is -1.9e-05 (inactive). In experiment [6], the slope is 0.0061 (inactive).
Turning to `CCOc1ccccc1N1C(=O)c2ccc(C(=O)Nc3cccnc3)cc2C1=O`, the cell count in experiment [1] was found to be 594. For the same compound, the inhibition was 0.8% (inactive) in experiment [1], -38.7% (inactive) in experiment [3], 11.8% (inactive) in experiment [7] and 21% (inactive) in experiment [8]. Also, in experiment [2], the inhibition of aggregation was 1.8% (inactive). For the same compound, the nuclei count in experiment [2] came to 105%; in experiment [3], 109%. The fluorescence slope in experiment [4] was -0.482 (inactive). The NADPH fluorescence slope in experiment [5] is 1.2e-05 (inactive). Besides, in experiment [6], the slope is 0.00693 (inactive).
With `CC(C)CCSc1nc2c(c(=O)[nH]c(=O)n2C)n1CCCc1ccccc1`, the cell count in experiment [1] stood at 618. The inhibition is -5.9% (inactive) in experiment [1], -34.8% (inactive) in experiment [3], 10.3% (inactive) in experiment [7] and 29.8% (inactive) in experiment [8]. In experiment [2], the inhibition of aggregation was 26.4% (inactive). In addition, the nuclei count in experiment [2] came out at 103%; in experiment [3] it was 120%. Also, the fluorescence slope in experiment [4] is -0.414 (inactive). In experiment [5], the NADPH fluorescence slope was -4.8e-05 (inactive). Further, the slope in experiment [6] was 0.00519 (inactive).
Turning to `CC1(C)CC(=O)C(CC(=O)NC(=O)NCc2ccccc2)=C(O)C1`, the cell count in experiment [1] was found to be 462. Also, the inhibition in experiment [1] was 3.4% (inactive); in experiment [3], -65.4% (inactive); in experiment [7], -1.73% (inactive); in experiment [8], 7.39% (inactive). In addition, the inhibition of aggregation in experiment [2] is 0.1% (inactive). Moreover, the nuclei count is 102% in experiment [2] and 99.2% in experiment [3]. In addition, the fluorescence slope in experiment [4] was -0.501 (inactive). The NADPH fluorescence slope in experiment [5] is 1e-05 (inactive). Besides, the slope in experiment [6] was 0.00433 (inactive).
Take `CN(C)c1cccc(C(=O)OCC(=O)NCc2ccco2)c1`: the cell count in experiment [1] is 806. Further, the inhibition in experiment [1] was -12.9% (inactive); in experiment [3], 9.6% (inactive); in experiment [7], 10.8% (inactive); in experiment [8] it was 5.69% (inactive). For the same compound, the inhibition of aggregation in experiment [2] was 5.8% (inactive). The nuclei count in experiment [2] came out at 85.3%; in experiment [3], 97.5%. Besides, the fluorescence slope in experiment [4] is -0.603 (inactive). Further, the NADPH fluorescence slope in experiment [5] is 3e-05 (inactive). For the same compound, the slope in experiment [6] is 0.0074 (inactive).
For `COc1ccc(C)cc1NC(=O)CN1CCN(S(=O)(=O)c2ccc(Cl)cc2)CC1`, the cell count in experiment [1] worked out at 409. Further, the inhibition in experiment [1] is -1.5% (inactive); in experiment [3] it was -76.7% (inactive); in experiment [7] it was 5.97% (inactive); in experiment [8], 15.6% (inactive). Also, in experiment [2], the inhibition of aggregation was 4.2% (inactive). Moreover, the results for the nuclei count in experiment [2] and in experiment [3] were 104% and 98.9%, respectively. In addition, the fluorescence slope in experiment [4] is -0.41 (inactive). The NADPH fluorescence slope in experiment [5] is -3e-05 (inactive). The slope in experiment [6] was 0.0018 (inactive).
For the compound `CCOC(=O)c1[nH]c(C)c(C(=O)Nc2ccc(C)cc2C)c1C`, the cell count in experiment [1] was determined as 505. Moreover, the inhibition in experiment [1] was 5.8% (inactive); in experiment [3], -53.4% (inactive); in experiment [7], 1.87% (inactive); in experiment [8], 16.3% (inactive). Besides, the inhibition of aggregation in experiment [2] was 20.1% (inactive). The nuclei count in experiment [2] amounted to 36.6%; in experiment [3] it was 103%. In experiment [4], the fluorescence slope is -0.585 (inactive). The NADPH fluorescence slope in experiment [5] is -1.3e-05 (inactive). Also, the slope in experiment [6] was 0.00666 (inactive).
Turning to `Cc1occc1C(=O)N1CCN(c2ncccn2)CC1`, the cell count in experiment [1] was 347. The inhibition was -12.5% (inactive) in experiment [1], -117% (inactive) in experiment [3], -8.62% (inactive) in experiment [7] and 4.37% (inactive) in experiment [8]. Besides, the inhibition of aggregation in experiment [2] was 5% (inactive). Besides, the figures for the nuclei count in experiment [2] and in experiment [3] were 102% and 101%, respectively. Moreover, in experiment [4], the fluorescence slope is -0.356 (inactive). For the same compound, the NADPH fluorescence slope in experiment [5] was 6.9e-06 (inactive). The slope in experiment [6] is 0.00583 (inactive).
Take `CC(CC(=O)NCc1ccccc1)C1CCCO1` (centres undefined): the cell count in experiment [1] was 439. In addition, the inhibition in experiment [1] was -2% (inactive); in experiment [3] it was -112% (inactive); in experiment [7], -2.84% (inactive); in experiment [8] it was -9.76% (inactive). In addition, the inhibition of aggregation in experiment [2] is 20.9% (inactive). Moreover, the nuclei count amounted to 92.2% in experiment [2] and 114% in experiment [3]. Moreover, in experiment [4], the fluorescence slope was -0.463 (inactive). In addition, in experiment [5], the NADPH fluorescence slope is -3.8e-06 (inactive). Also, in experiment [6], the slope is 0.0065 (inactive).
